Test results: PubChem BioAssay (Tox21)
Inconclusive results are not listed. Unmarked numbers belong to inactive results. The call rests on the fitted dose curve.

Assay: qHTS assay for small molecule agonists of the antioxidant response element (ARE) signaling pathway - cell viability counter screen (AID 743203); further: nearly all actives have a fitted effect of over 55% in size
Conditions: ARE-bla HepG2 viability, CellTiter-Glo luminescence, 16 h; series mostly up to 73.3 µM; viability change, negative = cytotoxic: at the top concentration
Method in brief: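 Following 16 hrs of compound treatment at 37C, HepG2 cells with an ARE-controlled beta-lactamase gene were lysed with CellTiter-Glo. Luminescence was read after 30 min at room temperature.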
On the % scale 0 is the no-effect control and ±100 the full control effect.

| SMILES | viability change, negative = cytotoxic |
| --- | --- |
| c1cc(CN2CCCCC2)cc(OCCCNc2nc3ccccc3s2)c1 | -9.16% |
| CC(C=O)Cc1ccc(C(C)C)cc1 (configuration not stated) | 4.6% |
| Cc1nccn1CC1CCc2c(c3ccccc3n2C)C1=O (configuration not stated) | 0.31% |
| CC(C)(O)Cc1ccccc1 | 6.28% |
| CCOC(=O)[C@H](CCc1ccccc1)N[C@@H](C)C(=O)N1CCC[C@H]1C(=O)O | 3.92% |
| COc1nc(C)nc(N)n1 | 15.7% |
| C=C[Si](OC)(OC)OC | 2.5% |
| CC/C=C\C#N | 8.12% |
| COC(=O)CCCCCCCCC(=O)OC | 0.285% [at 94.8 µM] |
| C#CC(C)(O)CC(C)C (configuration not stated) | -23.4% |
| CCC(=O)/C=C/c1ccc(OC)cc1 | 0.363% |
| NC(=O)c1ncn([C@@H]2O[C@H](CO)[C@@H](O)[C@H]2O)c1O | 0.406% |
| CC(C)(C)CC(C)(C)N | 1.92% |
| CC(=O)c1ccc(C)cc1 | 4.64% |
| Cc1cc(C)cc(OCC2CNC(=O)O2)c1 (configuration not stated) | 11.9% |
| NCC[C@H](O)C(=O)N[C@@H]1C[C@H](N)[C@@H](O[C@H]2O[C@H](CN)[C@@H](O)[C@H](O)[C@H]2O)[C@H](O)[C@H]1O[C@H]1O[C@H](CO)[C@@H](O)[C@H](N)[C@H]1O | -0.425% [at 0.756 µM] |
| Nc1ccc2cc(S(=O)(=O)O)ccc2c1 | 6.53% |
| CN1[C@@H]2CC[C@H]1CC(NC(=O)n1c(=O)[nH]c3ccccc31)C2 (some centres not stated) | 0.956% |
| Cc1onc(-c2ccccc2)c1-c1ccc(S(N)(=O)=O)cc1 | 3.3% |
| CC(C)c1cccc(C(C)C)c1N | -14.6% |
| CCC(=O)Nc1cccc(N)c1 | 10.6% |
| Cn1ccc2cc3c(cc21)CCN3C(=O)Nc1cccnc1 | 0.107% [at 34.3 µM] |
